# This is one part of a sample in which hits are shown more often than they occur.
# Sm TGR inh: blocks Schistosoma mansoni thioredoxin glutathione reductase. purified TGR, DTNB reduction, TNB absorbance 405 nm. 360,000 tested, 3% active. Potency, µM (top dose mostly 114 µM), inactives show top-dose activity change, negative = inhibition, actives largely listed as inhibitors. Q962Y6; further: potency means the concentration at half of the fitted maximal effect; on the % scale 0 is the no-effect control and ±100 the full control effect; nearly all actives have a fitted effect of over 60% in size
#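 Kinetic colorimetric format: TGR-catalysed, NADPH-driven DTNB reduction monitored via TNB absorbance. Enzyme dispensed at 20 nM; compound exposure 15 min at room temperature before reaction start.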
# LmPK inhibitor: inhibitors of Leishmania mexicana pyruvate kinase; Potency, µM (top dose mostly 57.5 µM), for the others: top-dose activity change, negative = inhibition, usual class: inhibitors; purified LmPK, Kinase-Glo ATP luminescence, 1 h; Q27686; 290,000 tested, 0.37% active; further: potency means the concentration at half of the fitted maximal effect; on the % scale 0 is the no-effect control and ±100 the full control effect
#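 Kinase-Glo luminescence read after 1 h RT reaction of 0.1 nM LmPK with 0.5 mM PEP and 0.1 mM ADP. Activity scaled between uninhibited and enzyme-free controls.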
# Shiga toxin inh: Shiga toxin inhibition; Vero cells, Shiga toxin protein synthesis inhibition reporter; inhibition, % at 38.7 µM; 290,000 tested, 9.2% active; AID 2315; in the data active means inhibition mostly above about 28%, no sharp cut-off; inactive means mostly below about 43%; further: 0% is about no effect
# CHX counter: affects cycloheximide protein synthesis inhibition readout, counter-screen. cell reporter, cycloheximide protein synthesis inhibition counterscreen. max response, %. 300,000 tested, 12% active; in the data active means max response mostly above about 13%, no sharp cut-off; inactive means mostly below about 14%; further: read at 38.3 µM for the half of the compounds with a filed dose; 0% is about no effect
# TbPYK inhibitor: blocks Trypanosoma brucei pyruvate kinase; 410,000 tested, 0.12% active; Q57TT1; AID 624173; Potency, µM (top dose mostly 76.8 µM), for the others: at the top dose activity, negative = inhibition, hits mostly inhibitors; TbPYK enzyme, Kinase-Glo Plus ATP luminescence, 45 min; further: potency means the concentration at half of the fitted maximal effect; on the % scale 0 is the no-effect control and ±100 the full control effect; nearly all actives have a fitted effect of over 50% in size
#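 TbPYK + substrate in 50 mM TEA pH 7.2, 100 mM KCl, 10 mM MgCl2, 0.05% BSA, 0.01% Tween-20; cpd pinned; ADP 130 uM final; 45 min RT; Kinase-Glo Plus 10 min; luminescence endpoint.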
# Giardia FBPA inh: Giardia lamblia aldolase inhibition | Potency, µM (doses to about 59.6 µM), for the others: at the highest dose activity, negative = inhibition, hits mostly inhibitors | 290,000 tested, 0.71% active | A8B2U2 | purified Giardia FBPA; further: potency means the concentration at half of the fitted maximal effect; on the % scale 0 is the no-effect control and ±100 the full control effect; nearly all actives have a fitted effect of over 55% in size
# Target sequence (A8B2U2 whole entry, looked up): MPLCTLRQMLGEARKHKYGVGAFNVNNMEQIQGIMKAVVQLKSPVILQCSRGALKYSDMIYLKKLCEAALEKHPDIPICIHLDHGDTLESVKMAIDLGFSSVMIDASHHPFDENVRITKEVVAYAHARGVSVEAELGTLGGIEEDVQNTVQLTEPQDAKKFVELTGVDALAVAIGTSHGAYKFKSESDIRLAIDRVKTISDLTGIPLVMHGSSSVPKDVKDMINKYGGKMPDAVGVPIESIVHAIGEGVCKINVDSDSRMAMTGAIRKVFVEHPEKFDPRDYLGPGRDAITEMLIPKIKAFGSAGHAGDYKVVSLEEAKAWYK
#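 40 nM FBPA preincubated 10 min at RT with compound (up to 57.5 uM final), then substrate plus GAPDH/TPI/NAD/arsenate coupling and diaphorase/resazurin added. Fluorescence read after 20 min at RT, 525/598 nm.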
# An asterisk follows results filed as active; u = inconclusive; x = not tested or not shown; [ ] = another dose, or the depositor's remark. Unless noted, the call rests on the fitted dose curve; in most records, active means well fitted curve in the direction sought with a large enough effect; inconclusive means small, poorly fitted or top-dose-only effect, or another doubt; inactive means no such curve, though single readings can be large; an effect the other way counts as inactive or inconclusive.
SMILES,Sm TGR inh,LmPK inhibitor,Shiga toxin inh,CHX counter,TbPYK inhibitor,Giardia FBPA inh
O=C(c1ccccc1)c1ccc2ccccc2c1,x,x,x,x,2%,x
O=C(Nc1ccc(SC(F)F)cc1)C1=COCCO1,-11%,-22%,70*,34*,-2%,0%
NC(=S)N/N=C/c1coc2c(ccc3ccccc32)c1=O,-1%,-7%,33,24*,2%,2%
CC(C)(C)c1ccc(C(=O)Nn2c(CCC(=O)O)ccc2-c2cccs2)cc1,50µM*,11%,-20,6,-7%,13%
CC1CCCCC1NC(=O)CCCc1nc2ccccc2c(=O)[nH]1 (stereo not drawn),5%,1%,23,7.8*,5%,3%
Cc1cc(Nc2ncc(Cl)cc2Cl)n[nH]1,-16%,1%,74,15*,4%,-4%
Cc1cccc2cc3c(nc12)-c1ccccc1C3=O,8%,2%,43*,17*,-2%,-3%
Cn1cc(C(=O)O)c(=O)c2cc(S(=O)(=O)N3CCOCC3)ccc21,2%,x,x,x,-4%,x
COc1ccccc1NC(=O)c1ccc(-n2cccn2)c([N+](=O)[O-])c1,25µM*,1%,37,5,2%,-20%
COc1ccccc1NC(=O)CSC1CC(=O)N(c2ccc3c(c2)OCO3)C1=O (stereo not drawn),13µM*,-9%,-5,-1,0%,1%
CCOC(=O)Cc1csc(NC(=O)c2cccc(OC)c2)n1,13%,-6%,20,12*,-10%,-4%
O=C1C(=O)N(CC2CCCO2)C(c2ccccc2[N+](=O)[O-])/C1=C(/O)c1ccccc1 (stereo not drawn),x,0%,20,2,-3%,-12%
Cc1nc(-c2noc(-c3ccccc3Cl)n2)c(C(F)(F)F)o1,7%,-20%,47*,61*,-1%,4%
COc1ccc(CCNC(=O)CCn2c(=O)c3ccccc3n(Cc3c(C)cc(C)cc3C)c2=O)cc1OC,3%,x,x,x,3%,x
O=C(O)c1ccc(/C=C2\SC(=S)N(NC(=O)c3ccccc3)C2=O)cc1,-1%,1%,-4,-2,-3%,u
Cc1ccc(-c2nc3ncccn3c2Nc2ccccc2C)o1,40µM*,-2%,-4,15,-22%,3%
COc1cccc(CNC(=O)CCc2c(C)c3cc4c(C)coc4cc3oc2=O)c1,1%,x,x,x,0%,x
CO/N=C(/C)CCS(=O)(=O)c1ccccc1,-3%,-7%,-10,6,3%,3%
CC(C)N1C/C(=C/c2cccnc2)C(=O)/C(=C/c2cccnc2)C1,u,1%,28,21*,1%,3%
O=[N+]([O-])c1ccc(-c2cnc3ccccc3n2)cc1,-9%,0%,32*,26*,-10%,-2%
Cc1ccc2nsnc2c1NC(=O)CCl,45µM*,-2%,18,-1,-5%,1%
CC(C)c1ccc(CN(Cc2ccco2)c2cnc(S(C)(=O)=O)nc2C(=O)Nc2ccc(F)cc2)cc1,-4%,x,x,x,0%,x
C=CCN(CC=C)S(=O)(=O)c1ccc2nc(NC(=O)C(C)C)sc2c1,-3%,0%,-10,-1,-11%,0%
Cc1cc(=O)oc2cc(NC(=O)Cc3ccccc3)ccc12,4%,3%,45*,13,6%,-2%
CC(O)c1cccc(NC(=O)CCC(=O)O)c1 (stereo not drawn),5%,-1%,-15,-3,-3%,0%
SMILES,Sm TGR inh,LmPK inhibitor,Shiga toxin inh,CHX counter,TbPYK inhibitor,Giardia FBPA inh
COc1ccc(NC(=O)C/C(C)=N/NC(=O)C(=O)NC2CCCCC2)c(OC)c1,-2%,0%,13,-4,2%,-14%
Cc1cc(F)ccc1NC(=O)C1CCCO1 (stereo not drawn),22%,-2%,-16,2,-1%,4%
O=C(O)c1csc(N/N=C/c2ccc(Br)cc2)n1,-25%,3%,13,16,-5%,10%
Cc1ccc(CNC(=O)C2(S(=O)(=O)c3ccccc3)CC=CC2)cc1,3%,-7%,44*,41*,-3%,2%
NNc1nc(Nc2ccccc2)nc(Nc2ccccc2)n1,-6%,-1%,36*,28,0%,-2%
CC(C)(C)NC(=O)N1CCN(c2nc(-c3ccccc3)ns2)CC1,7%,-2%,108*,35*,-3%,5%
Cc1ccc(NC(=O)COC(=O)/C=C/c2ccc(Br)o2)cc1S(=O)(=O)N(C)C,25µM*,3%,15,-3,1%,-2%
ONC(=Nc1ccc(Cl)cc1)c1ccccc1,-5%,7%,7,18*,6%,-17%
CCOc1cc(C=C2C(=O)NC(=O)NC2=O)ccc1OS(=O)(=O)c1ccccc1,22µM*,-1%,-16,2,u,u
COc1ccc(Cl)cc1NC(=O)c1cc(-c2ccc3c(c2)OCO3)on1,5%,x,x,x,1%,x
O=C(CSc1nnnn1-c1ccccc1)c1ccc(O)cc1O,-28%,2%,50,14*,0%,8%
CC(=O)N/C(=N\c1nc(C)cc(C)n1)Nc1ccc2ccccc2c1,10%,12%,125*,40*,-21%,0%
COc1ccc(-n2nc3c(N4CCCC(C(=O)NCc5ccccc5C)C4)nnc(C)c3c2C)cc1 (stereo not drawn),-20%,x,x,x,1%,x
CNC(=O)C1CCC(Cn2c(=O)c3sccc3n(CC(=O)N3CCCC(C)C3)c2=O)CC1 (stereo not drawn),-1%,x,x,x,-3%,x
O=C(Cc1c(Cl)cccc1Cl)OCc1ccccn1,2%,0%,59*,25*,-1%,5%
Nc1nc(NC(=O)CCCC(=O)O)nn1-c1ccccc1,4%,7%,-6,2,-1%,-5%
O=C(CCNC(=O)c1ccccc1Cl)NCC1COc2ccccc2O1 (stereo not drawn),-4%,x,x,x,-1%,x
O=C(Nc1nc2ccccc2s1)C1CCCN1S(=O)(=O)c1ccc(Cl)cc1 (stereo not drawn),-5%,-2%,-6,1,-2%,-7%
Cc1cccc(/C=C(\C#N)c2nc3ccccc3c(=O)[nH]2)c1,0%,x,x,x,-2%,x
Cc1ccc(SCc2ccc(C(=O)N3CCCCC3)cc2)cc1,x,-2%,59*,28*,6%,1%
Oc1ccc(Cl)cc1C1C=C(c2ccc3c(c2)OCO3)NC(c2cc(Br)ccc2F)N1 (stereo not drawn),x,x,83*,31*,x,x
CCOc1ccc(-c2cnc3ccccc3n2)cc1,14%,u,96*,40*,-12%,3%
CC(=O)c1ccc(NC(=O)Cc2ccsc2)cc1,0%,2%,69*,30*,-3%,4%
CCOC(=O)c1cnc(N2CCN(c3ccc(C)cc3C)CC2)c2ccccc12,25%,x,x,x,-14%,x
COc1ccc(OCCSc2nc(C)nc3ccccc23)cc1,6%,3%,31,43*,2%,-2%
Nn1c(SCc2ccc(Br)cc2)nnc1-c1ccccn1,-6%,-4%,-6,-3,-3%,6%
